Laboratory results as given in PubChem BioAssay (NCATS).
Records with an inconclusive call do not appear. Active and inactive are the calls of the source. Calls come from the whole dose curve; as a rule, active = well fitted inhibition curve with a large enough effect in the signal ratio, with a control signal flat (not every such curve was filed as active); inconclusive = small, poorly fitted or top-dose-only effect, or effect the other way, or a change in a side signal; inactive = no such curve, though single readings can be large or run the other way; the % refers to the signal ratio.

target: Retinoic acid receptor RXR-alpha (Homo sapiens) (UniProt P19793); test: qHTS assay for small molecule antagonists of retinoid X receptor alpha signaling (AID 588546); details: HEK293T RXRa-UAS-bla, beta-lactamase ratio, antagonist mode
Sequence (P19793 whole entry, looked up): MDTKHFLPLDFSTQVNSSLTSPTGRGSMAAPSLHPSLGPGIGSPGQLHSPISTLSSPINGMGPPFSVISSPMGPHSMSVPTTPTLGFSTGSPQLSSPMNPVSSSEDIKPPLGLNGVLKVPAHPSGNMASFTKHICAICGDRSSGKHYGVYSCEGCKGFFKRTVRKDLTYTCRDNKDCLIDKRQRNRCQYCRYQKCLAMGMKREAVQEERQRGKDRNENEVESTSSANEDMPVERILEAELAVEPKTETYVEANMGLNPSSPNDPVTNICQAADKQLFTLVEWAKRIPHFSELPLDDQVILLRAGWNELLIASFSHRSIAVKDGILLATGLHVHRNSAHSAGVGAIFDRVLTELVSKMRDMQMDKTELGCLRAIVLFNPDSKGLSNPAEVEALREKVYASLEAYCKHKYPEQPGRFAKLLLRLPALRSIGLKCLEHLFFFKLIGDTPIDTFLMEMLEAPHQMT
From the text: NIH Chemical Genomics Center [NCGC] U.S. Environmental Protection Agency [EPA] National Institutes of Environmental Health Sciences [NIEHS] National Toxicology Program [NTP] NCGC Assay Overview The Retinoid X receptor (RXR), a nuclear hormone receptor is expressed in liver, spleen, placenta, epidermis, central nervous system. These receptors are able to form homo and heterodimers with other nuclear receptors and due to this heterodimerizing ability, RXR functions as master regulators producing diverse physiological effects. Three subtypes of RXR exist; alpha, beta and gamma. Retinoid X receptor alpha (RXR-alpha) has potential roles in metabolic signaling pathways, skin alopecia, dermal cysts, cardiac development, insulin sensitization etc. Therefore screening environmental chemicals on RXR-alpha signaling can be used for the studies focused on such therapeutic applications.
NCGC Assay Protocol Summary Using a beta-lactamase reporter-gene under control of Retinoid X receptor--alpha (RXR-alpha) response element, a cell-based assay [GeneBLAzer (RXR-alpha -UAS-bla assay developed by Invitrogen] was used to measure RXR-alpha ligands signaling. GeneBLAzer RXR-alpha -UAS-bla HEK293T cells were used with assay medium containing 2% charcoal-stripped FBS. The assay was performed in clear bottom black Greiner 1536-well plates. Library compounds were measured for their ability to inhibit the reporter gene activity. Compounds were screened in a titration series in 1536-well format. The fluorescence intensity (405 nm excitation, 460/530 nm emission) was measured using an EnVision plate reader. Data was normalized relative to 9-cis-retinoic acid control (500 nM, 100%), and DMSO only wells (basal, 0%). Concentration-response titration points for each compound were fitted to the Hill equation yielding concentrations of half-maximal inhibition (IC50) and maximal response (efficacy) values. qHTS protocol for RXR-alpha beta-lactamase assay in antagonist mode [Step] [Parameter] [Value] [Description] 1. Reagent; 5 uL; 2500 cells/well 2. Incubation; 37 C for 4 hrs 3. Compounds; 23 nL; 0.59 nM to 92 uM 4. Controls (DMSO); 23 nL 5. Agonist (Stimulator); 1uL; 9-cis-retinoic acid at 500 nM and 100 nM final concentrations 6. Incubation; 37 C for 18 hrs 7. Detection reagent; 1 uL of CCF4-dye 8. Incubation; RT for 2 hrs 9. Detection; Fluorescence; Envision plate reader

Compound	max response
CC1(C)C(=O)N(Cl)C(=O)N1Cl	-12.2% (inactive)
CC1(C)C(C=C(Cl)Cl)[C@H]1C(=O)OCc1cccc(Oc2ccccc2)c1 (stereo not given in full)	-0.468% (inactive)
CC(C)c1ccc2cc(C(C)C)ccc2c1	-6.87% (inactive)
C[N+](C)(C)CC(O)CCl (stereo not given)	4% (inactive)
C=CCOc1nc(OCC=C)nc(OCC=C)n1	0.817% (inactive)
O=C(O)CCCCCCC(=O)O	2.98% (inactive)
C[Si]1(C)N[Si](C)(C)N[Si](C)(C)N1	-7.51% (inactive)
CCCCOC(=O)/C=C\C(=O)OCCCC	8.44% (inactive)
CS(=O)(=O)c1ccc(Cl)cc1	-18.5% (inactive)
OC1CCCCCCCCCCC1	-4.46% (inactive)
O=C(O)CCCCCCCCCCC(=O)O	7.09% (inactive)
CC1COCc2cc3c(cc21)C(C)(C)C(C)C3(C)C (stereo not given)	0.528% (inactive)
CC(C)O.CC(C)O.CC(C)O.CC(C)O.[Ti]	1.54% (inactive)
CC(=O)/C=C/C1C(C)=CCCC1(C)C (stereo not given)	-10.8% (inactive)
CCCCC/C=C\C/C=C\CCCCCCCC(=O)OC	-5.56% (inactive)
CC(C)Cc1c(C(=O)O)c(C(F)F)nc(C(F)(F)F)c1C1=NCCS1	6.24% (inactive)
O=C(O)c1cccc(C(=O)O)c1	-3.25% (inactive)
CCCC[O][Al]([O]CCCC)[O]CCCC	-27.3% (inactive)
CCOCCOCCOCC	-12.1% (inactive)
COC(=O)c1c(Cl)nn(C)c1S(=O)(=O)NC(=O)Nc1nc(OC)cc(OC)n1	-14.3% (inactive)

Compound	max response
c1ccc(B(c2ccccc2)c2ccccc2)cc1	-24.3% (inactive)
O=C(O)C1(C(=O)Nc2ccc(Cl)cc2Cl)CC1	9.68% (inactive)
c1ccc2cc3c(ccc4ccccc43)cc2c1	-3.27% (inactive)
CCCCCCCCCCCCc1ccccc1	3.12% (inactive)
C=CCCCCCCCCC=O	-16.9% (inactive)
CC(=O)c1c(C)c([N+](=O)[O-])c(C(C)(C)C)c([N+](=O)[O-])c1C	-4.43% (inactive)
CCCCCCCCCCCCCCCO	-24% (inactive)
O=C(Cl)c1cc(Cl)cc(Cl)c1	-11.9% (inactive)
COC(=O)c1ccccc1C(=O)O	-10.2% (inactive)
CC(C)c1cccc(C(C)C)c1	-4.2% (inactive)
CCCCNS(=O)(=O)c1ccccc1	5.33% (inactive)
CCCCCc1ccc(N)cc1	-25% (inactive)
CC(C)(C)C(O)/C(=C\c1ccc(Cl)cc1)n1cncn1 (stereo not given)	-24.9% (inactive)
CCCCCCOCCOCCO	2.18% (inactive)
O=C(O)c1ccc(C(=O)O)c(C(=O)O)c1	-0.212% (inactive)
CCCCOC(=O)c1ccccc1	3.76% (inactive)
O=C(O)CN(CCO)CCN(CC(=O)O)CC(=O)O	-2.39% (inactive)
O=C(O)c1cc2ccccc2cc1O	-6.59% (inactive)
O=C1CCC(C2CCCCC2)CC1	-6.4% (inactive)
Cl[Si](Cl)(c1ccccc1)c1ccccc1	-0.846% (inactive)
